Compound activity deposited in PubChem by National Center for Advancing Translational Sciences (NCATS).
Rows were chosen to be rich in hits. Some 19% of all compounds tested hit in one or more screens of this group.
TDP1 cell CPT – qHTS for Inhibitors of human tyrosyl-DNA phosphodiesterase 1 (TDP1): qHTS in cells in presence of CPT. chicken DT40 Tdp1-/-;hTDP1 cells + 20 nM CPT, ATP luminescence, 48 h. Potency, µM (titrated, usually from 46.2 µM), for inactives: top-dose activity change, negative = growth inhibition, most hits filed as inhibitors. 420,000 compounds, 12% hits. AID 686979, 2013; note: potency is the fitted concentration of half-maximal effect; nearly all actives have a fitted effect of over 55% in size
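Chicken DT40 Tdp1-/- cells complemented with human TDP1, 400 cells/well, exposed to compounds plus 20 nM camptothecin for at least 48 h at 37 C; viability read as ATP content by CellTiter-Glo luminescence.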
TDP1 cell noCPT – qHTS for Inhibitors of human tyrosyl-DNA phosphodiesterase 1 (TDP1): qHTS in cells in absence of CPT; DT40 Tdp1-/- hTDP1 cells, no CPT, ATP luminescence, 48 h; Potency, µM (titrated, usually from 46.2 µM), for inactives: at the highest dose activity change, negative = growth inhibition, usual class: inhibitors; 420,000 compounds, 15% hits; note: potency is the fitted concentration of half-maximal effect; nearly all actives have a fitted effect of over 55% in size
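Growth kinetics read by CellTiter-Glo luminescence after ≥48 hr at 37 °C. Cells: DT40 Tdp1-/- stably carrying human TDP1, 400 per well, compound exposure in the absence of CPT (DMSO vehicle).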
uPA surface inh – qHTS for Inhibitors of Cell Surface uPA Generation | cell surface uPA generation assay, qHTS | Potency, µM (top dose mostly 38.3 µM), without a hit: at the top dose activity change, negative = inhibition, actives largely listed as inhibitors | 330,000 compounds, 0.31% hits | AID 540303, 2011; active = well fitted inhibition curve with a large enough effect; inconclusive = small, poorly fitted or top-dose-only effect; inactive = no such curve, though single readings can be large or run the other way; tested in mouse RAW 264.7 cells; note: potency is the fitted concentration of half-maximal effect; nearly all actives have a fitted effect of over 55% in size
IL-1B inflam inh – qHTS for Inhibitors of Inflammasome Signaling: IL-1-beta AlphaLISA Primary Screen; THP-1 LPS/ATP IL-1B secretion, AlphaLISA, 16 h; hits give low values; activity change, % at 57.5 µM; 360,000 compounds, 4.7% hits; AID 743279, 2014; in the data active = activity change below about -50%; inconclusive = mostly about -30% to -49%
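Secreted IL-1B measured by AlphaLISA bead assay after 16 h compound exposure of THP-1 cells; compounds (final up to 57.5 uM) added 1 h before LPS (250 ng/mL) and ATP (1.25 mM) stimulation; lower signal means less secretion.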
HT1080NT lethal – qHTS for induction of synthetic lethality in tumor cells producing 2HG: qHTS for the HT-1080-NT fibrosarcoma cell line. 360,000 compounds, 1.6% hits. Potency, µM (series often up to 46.1 µM), for the others: at the highest dose activity, negative = less viability, usual class: cytotoxic. HT-1080-NT fibrosarcoma viability, CellTiter-Glo ATP luminescence, 48 h;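 note: NT is the 2HG producing partner of a matched IDH1 knockdown line; potency is the fitted concentration of half-maximal effect; 0% = DMSO-treated cells and -100% = media-only wells without cells; nearly all actives have a fitted effect of over 55% in size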
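Fibrosarcoma NT cells, 750 per well in 5% FBS RPMI, were exposed to compound for 48 hours. Viability: CellTiter-Glo luminescence.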
HT1080 IDH1KD tx – qHTS for induction of synthetic lethality in tumor cells producing 2HG: qHTS for the HT-1080-IDH1KD cell line; AID 686971, 2013; 360,000 compounds, 2% hits; Potency, µM (doses to about 46.1 µM), inactives show at the top dose activity, negative = toxicity, most hits filed as cytotoxic; HT-1080 IDH1 knockdown viability, ATP luminescence, 48 h;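 note: potency is the fitted concentration of half-maximal effect; 0% = DMSO wells and -100% = cell-free medium wells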
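After a 2 h attachment period, IDH1KD HT-1080 cells took pin-transferred compound for 48 h at 37 °C; ATP-based luminescence after 10 min room-temperature reagent incubation reported viability.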
Active calls of the source: *; ? = inconclusive; nt = no result shown; [ ] = dose if it differs, or a comment. Unless noted, calls come from the whole dose curve; as a rule, active = well fitted curve in the direction sought with a large enough effect; inconclusive = small, poorly fitted or top-dose-only effect, or another doubt; inactive = no such curve, though single readings can be large; an effect the other way counts as inactive or inconclusive. Unless noted, % is set by controls: 0 for no effect and ±100 for the full control effect.

SMILES	TDP1 cell CPT	TDP1 cell noCPT	uPA surface inh	IL-1B inflam inh	HT1080NT lethal	HT1080 IDH1KD tx
COc1ccc(CCNC(=O)N2c3ccccc3Sc3ccccc32)cc1	?	?	-4.6%	?	-24.3%	-28.4%
COC(=O)C1=C(c2cccc(OCc3ccccc3)c2)C[C@@H]2CC[C@H]1N2C(=O)NCc1cccc(C(F)(F)F)c1	20.6µM*	16.4µM*	?	?	-4.0%	-7.0%
COc1ccc(C(=O)C2CCCN(CCc3ccccc3)C2)cc1OC (stereo not given)	?	18.4µM*	nt	-3.4	-19.7%	-9.0%
CCOc1ccc(OCC)c(NC(=O)CN2CCN(c3ccc(C)cc3C)CC2)c1	?	16.4µM*	-4.0%	-23.5	3.3%	7.1%
Cc1c(C(=O)NCc2ccc(Cl)c(Cl)c2)sc(=O)n1Cc1ccc(S(=O)(=O)N(C)C)cc1	8.2µM*	14.6µM*	nt	-24.3	-12.4%	?
COC(=O)C1=C(c2cccc(OCc3ccccc3)c2)C[C@@H]2CC[C@H]1N2C(=O)NCc1ccccc1	?	?	?	-17.2	-18.6%	-6.6%
COc1ccc2c(c1)C(NC(C)=O)CCc1cc(OC)c(OC)c(OC)c1-2 (stereo not given)	0.0082µM*	0.0184µM*	-10.3%	29.7	0.0058µM*	?
Cc1ccccc1C(=O)N1Cc2ccccc2-n2nncc2C1	?	?	nt	28.9	-2.0%	5.2%
C=CCC1(C(C)CCC)C(=O)N=C(S)NC1=O (stereo not given)	-2.9%	-0.7%	nt	nt	nt	nt
CC1CCCN(CCCNC(=O)c2ccc3c(c2)N(Cc2cccc(Cl)c2)C(=O)c2ccccc2S3=O)C1 (stereo not given)	?	?	nt	?	-24.5%	?
CCN[C@@H](C)Cc1ccccc1	12.9%[92.5 µM]	2.8%[92.5 µM]	nt	nt	nt	nt
C[C@]12CC[C@H](OS(=O)(=O)O)CC1=CC[C@@H]1[C@@H]2CC[C@]2(C)C(=O)CC[C@@H]12	8.2%	5.2%	-0.9%	4.4	5.4%	7.4%
CCCCC1(CC)COP(=O)(OCC(Cl)(Cl)Cl)OC1 (stereo not given)	-1.2%	-2.3%	3.4%	1.3	7.7%	18.0%
COC(=O)C1=C(c2cccc(OCc3ccccc3)c2)C[C@@H]2CC[C@H]1N2C(=O)NCc1ccccc1OC	?	23.1µM*	14.1µM*	?	-6.1%	-11.9%
COc1ccc(CNC(=O)Cn2c(SCC(=O)Nc3ccc(C)c(C)c3)nc3ccccc32)cc1	?	4.61µM*	nt	nt	nt	nt
Cc1ccc2c(c1)CC1(CN2C)C(=O)NC(=O)N(CCC2=CCCCC2)C1=O (stereo not given)	?	?	3.4%	8.4	-1.7%	-2.5%
Cc1cc(NC(=O)CCl)no1	13µM*	18.4µM*	-16.3%	-100.3*	?	?
COC1CC2C=C(C)C=CC=CC(=O)NC(c3ccccc3)CC=CCCC(O)CC(=O)C2=C1O (stereo not given)	0.461µM*	0.517µM*	nt	-112.6*	1.84µM*	1.64µM*
C=Cc1ccc(Cn2c(C)c(CNCCc3cc(OC)ccc3OC)c(C(=O)O)c2C)cc1	?	13µM*	nt	nt	nt	nt
O=[N+]([O-])c1ccc2c(c1)C(c1ccccc1)=NCCN2	-9.9%	-27.3%	-8.4%	-15.2	-20.5%	-18.6%
C[C@H](NC(=O)N1C[C@H]2C[C@@H](C1)c1cccc(=O)n1C2)C(=O)Nc1ccccc1F	0.6%	-2.5%	4.7%	-4.7	-3.3%	1.0%
CC(=O)NS(=O)(=O)c1ccc(NC(=O)c2cccn(Cc3ccc(Cl)cc3)c2=O)cc1	-14.7%	-3.0%	nt	nt	nt	nt
